An excerpt weighted towards active compounds, which were near 4.1% of everything screened.
aSyn UTR inh – 5' untranslated region of α-synuclein, MLPCN primary screen; inhibition, % (tested at 7.5 µM); AID 1813; hit rate 0.82% among 300,000; alpha-synuclein 5'UTR reporter, inhibitor activity; in the data active = inhibition above about 60%;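 note: H4 neuroglioblastoma cells stably carrying SNCA 5'UTR luciferase fusion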
KLF5 inhibitor – inhibitors of KLF5 expression | AID 1700 | hit rate 0.23% among 290,000 | inhibition, % at 5 µM | DLD-1 KLF5 promoter-luciferase reporter, luminescence;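 active = inhibition above a per-plate limit of that plate's mean compound inhibition plus 3 SD, cut at about 60% in these data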;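 note: higher means less KLF5 promoter-driven luciferase light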
Jurkat NFkB inh – lowers PMA/ionomycin-induced NF-kB signal in Jurkat cells | inhibition, % at 4 µM | AID 435003 | hit rate 0.53% among 330,000 | PMA/ionomycin-induced NF-kB luciferase reporter, luminescence; in the data active = inhibition above about 50%
Mdm2 MdmX PPI – inhibitors of human Mdm2/MdmX interaction | hit rate 3% among 330,000 | inhibition, % at 8 µM | O15151+Q00987 | SaOS-2 split-luciferase Mdm2/MdmX complementation, luminescence;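 active = inhibition of at least 50% at 8 µM in the primary screen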
Target sequence (O15151 whole entry, looked up): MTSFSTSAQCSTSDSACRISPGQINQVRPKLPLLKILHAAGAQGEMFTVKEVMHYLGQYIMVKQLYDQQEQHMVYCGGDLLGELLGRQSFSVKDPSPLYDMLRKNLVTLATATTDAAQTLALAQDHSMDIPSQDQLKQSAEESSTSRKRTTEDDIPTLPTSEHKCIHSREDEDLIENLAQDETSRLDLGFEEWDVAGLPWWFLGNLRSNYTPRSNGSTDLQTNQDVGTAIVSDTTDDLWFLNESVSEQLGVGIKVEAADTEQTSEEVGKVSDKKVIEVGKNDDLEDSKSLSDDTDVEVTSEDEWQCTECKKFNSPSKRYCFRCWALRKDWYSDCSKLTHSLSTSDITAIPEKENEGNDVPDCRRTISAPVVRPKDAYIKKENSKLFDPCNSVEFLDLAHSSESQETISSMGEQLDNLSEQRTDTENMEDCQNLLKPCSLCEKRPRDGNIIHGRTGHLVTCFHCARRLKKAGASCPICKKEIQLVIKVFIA
Target sequence (Q00987 whole entry, looked up): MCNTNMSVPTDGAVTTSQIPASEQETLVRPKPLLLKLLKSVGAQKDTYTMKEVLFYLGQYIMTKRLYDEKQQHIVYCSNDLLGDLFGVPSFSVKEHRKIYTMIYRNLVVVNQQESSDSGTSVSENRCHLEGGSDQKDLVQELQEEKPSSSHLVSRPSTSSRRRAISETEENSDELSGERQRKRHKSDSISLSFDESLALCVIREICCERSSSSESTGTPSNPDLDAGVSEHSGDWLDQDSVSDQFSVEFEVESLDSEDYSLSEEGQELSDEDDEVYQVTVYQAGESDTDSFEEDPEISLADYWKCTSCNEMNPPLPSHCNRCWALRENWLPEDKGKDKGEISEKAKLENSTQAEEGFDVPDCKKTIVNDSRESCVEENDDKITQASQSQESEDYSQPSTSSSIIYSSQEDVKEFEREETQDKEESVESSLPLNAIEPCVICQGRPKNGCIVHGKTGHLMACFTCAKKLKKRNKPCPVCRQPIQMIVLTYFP
697 NFkB inh – inhibitors of the PMA/ionomycin-induced NF-kB reporter in 697 B cells | 697 B-cell NF-kB luciferase reporter, 16 h | inhibition, % at 4 µM | hit rate 0.33% among 330,000; in the data active = inhibition above about 35%
Gli-Sufu block – antagonists of Gli-Sufu signaling; Sufu-KO-LIGHT fibroblasts, Gli luciferase reporter luminescence; inhibition, % at 5 µM; hit rate 0.74% among 340,000; AID 588413;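 active = inhibition above about 55%, limit read from the data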
Mdm2-MdmX conf – human Mdm2/MdmX binding inhibition, confirmed; hit rate 55% among 10,000; shares compounds with Mdm2 MdmX PPI; luminescent assay; inhibition, % at 8 µM; in the data active = inhibition above about 40%
FLuc counter – counter-screen for Mdm2/MdmX inhibitors: full-length luciferase; AID 504607; hit rate 77% among 6,200; shares compounds with Mdm2 MdmX PPI; SaOS-2 full-length luciferase counterscreen, luminescence; inhibition, % at 8 µM;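 active = mean inhibition at 8 µM reaching about 37%, which flags the compound as non-specific, limit read from the data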;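 note: p53-null SaOS-2 cells with luciferase driven by a doxycycline-inducible promoter; compound on cells about two nights before reading with doxycycline added after day one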
Of the large screens only hits and unclear results are named; the others gave an inactive call (follow-up assays come after a bar, where shown).

CCn1c2c(c3cc(OCC(C)C)ccc31)CCCC2=O	none
COc1cccc(N2C(=NC(=O)C3CCCO3)SC3CS(=O)(=O)CC32)c1 (stereo not given)	none
Oc1ccc(C[C@H]2CNCCN2CCC23CC4CC(CC(C4)C2)C3)cc1	Mdm2 MdmX PPI 58 (no result: KLF5 inhibitor) | Mdm2-MdmX conf inactive
CCN(CC)CCCN(Cc1cc2ccc(C)c(C)c2[nH]c1=O)C(=O)NC1CCCCC1	Mdm2 MdmX PPI 61.3 | Mdm2-MdmX conf 49.9 | FLuc counter 73.8
Cc1ccc(-c2oc3ccccc3c(=O)c2O)cc1	Mdm2 MdmX PPI 84 | Mdm2-MdmX conf 51 | FLuc counter inactive
CCC(=O)NC(c1ccc(C)cc1)c1cc(Cl)c2cccnc2c1O (stereo not given)	Mdm2 MdmX PPI 78.7 (no result: aSyn UTR inh, KLF5 inhibitor) | Mdm2-MdmX conf 55.2 | FLuc counter inactive
COc1cc2[nH]c3c(N4CCN(c5ccc(Cl)cc5)CC4)ncnc3c2cc1OC	Mdm2 MdmX PPI 53 | Mdm2-MdmX conf inactive
CCN(CC)S(=O)(=O)c1cc(NC(=O)Cn2ncc(Cl)c(Cl)c2=O)ccc1C	Mdm2 MdmX PPI 100 | Mdm2-MdmX conf 100 | FLuc counter 50
COc1ccc(S(=O)(=O)N2c3ccccc3OCC2C(C)(C)C)cc1 (stereo not given)	Mdm2 MdmX PPI 58 | Mdm2-MdmX conf 47 | FLuc counter 45
OC1CCN(c2cc(-c3ccccc3)nc3cc(-c4ccc(F)cc4)nn23)CC1	none
CN(C)CC1CCCCC1OC(=O)c1ccc(S(=O)(=O)N(C)c2ccccc2)cc1 (stereo not given)	none
O=C1OC(c2ccc(F)cc2)=C/C1=C\c1ccc([N+](=O)[O-])o1	Mdm2 MdmX PPI 74 (no result: Gli-Sufu block) | Mdm2-MdmX conf inactive
O=C(c1ccc(-c2ccccc2)cc1)C1CCCN(C(=O)c2ccncc2)C1 (stereo not given)	none
Oc1ccc(C[C@@H]2CNCCN2CC2CCCCC2)cc1	none (no result: KLF5 inhibitor)
O=C(NCCN1CCOCC1)c1ccc(/C=C2\Sc3ccccc3N(Cc3ccccc3F)C2=O)cc1	Mdm2 MdmX PPI 60 | Mdm2-MdmX conf inactive
COC(=O)[C@]1(Cc2ccccc2)N[C@H](c2ccc(-c3cccc(Cl)c3)cc2)[C@@H]2C(=O)N(C)C(=O)[C@@H]21	Mdm2 MdmX PPI 55 (no result: KLF5 inhibitor) | Mdm2-MdmX conf inactive | FLuc counter 74
COc1ccc2c(c1OC)C(=O)N1c3ccccc3C(=O)N(c3ccccc3F)C21 (stereo not given)	aSyn UTR inh inconclusive, Mdm2 MdmX PPI 66 | Mdm2-MdmX conf 60 | FLuc counter 76
Cc1ccccc1COc1cccc(/C=N/NC(=O)c2nnn(-c3nonc3N)c2C)c1	Mdm2 MdmX PPI 51 | Mdm2-MdmX conf inactive | FLuc counter 87
CC1CCN(C(=O)C2CCN(C(=O)c3cc4sccc4n3Cc3ccc(F)cc3)CC2)CC1	none
CC(C)Cn1c(=O)c(CCC(=O)Nc2ccc(N3CCOCC3)cc2)nc2cc(Cl)ccc21	none
CCOC(=O)c1nc(NNC(=O)c2ccc([N+](=O)[O-])cc2)sc1C	aSyn UTR inh 62, Mdm2 MdmX PPI 58 | Mdm2-MdmX conf 46 | FLuc counter inactive
Cc1cccc(NC(=O)CSc2nc3ccc(NC(=O)CSc4nnnn4-c4ccccc4)cc3s2)c1C	Mdm2 MdmX PPI 59 (no result: aSyn UTR inh, Gli-Sufu block) | Mdm2-MdmX conf inactive
CCN(CC)S(=O)(=O)c1cccc(C(=O)OC2CC(C)OC2=O)c1 (stereo not given)	none
Cc1cc(=O)[nH]c(SCC(=O)Nc2cccc3ccccc23)c1C#N	none
